From the supplement of paper PMC10646978
± gives the standard deviation.

Key:
Conditions in all cases: modulator concentration 10 µM
[1] = test system: RAW-Dual (murine macrophage reporter line); assay: NF-kB reporter (SEAP) activity fold change vs agonist alone; higher = enhanced NF-kB activity
Summary of the method: (§1)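 Compound reached 10 μM final in each well by pin transfer, onto RAW-Dual murine macrophage reporter cells seeded at 50 000 per well in 384-well plates. After 1 hour at 37 °C, the cells were stimulated overnight with a PRR agonist. SEAP in the supernatant was read with QUANTI-Blue at 620 nm absorbance for NF-κB, and Lucia luciferase was read with QUANTI-Luc luminescence for IRF. Each signal was turned into fold change against the mean agonist-only control on the same plate, and two replicate plates were averaged with propagated errors.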

[2] = test system: RAW-Dual (murine macrophage reporter line); assay: IRF reporter (Lucia luciferase) activity fold change vs agonist alone; higher = enhanced IRF activity
Summary of the method: as §1

[3] = test system: RAW-Dual (murine macrophage reporter line); assay: viability score (confluency relative to resting cells, overnight) (fraction); higher = more viable, active = viable (0.7 or more)
Summary of the method: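 Compound was added at a final 10 μM to RAW-Dual macrophages in 384-well plates and left overnight. Confluency was imaged with IncuCyte, and two masks were generated in IncuCyte software over all imaged wells. Each viability score is confluency relative to resting cells, and a compound met the cutoff only when both masks were above 70% of resting cells.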

[4] = agonist: CpG ODN 1826 0.5 ug/mL

Structure (SMILES) | NF-kB reporter [1, 4] | NF-kB reporter ([1]; agonist: LPS 0.1 ug/mL) | NF-kB reporter ([1]; agonist: MPLA […]) | IRF reporter ([2]; agonist: 3'3'-cGAMP 10 ug/mL) | IRF reporter ([2]; agonist: LPS 0.1 ug/mL) | IRF reporter ([2]; agonist: MPLA […]) | viability score [3]
O=C(O)CCc1nc(-c2ccccc2)c(-c2ccccc2)o1 | 1.05 ± 0.079 | 0.998 ± 0.066 | 1.03 ± 0.023 | 0.931 ± 0.055 | 0.976 ± 0.12 | 1.03 ± 0.15 | 0.991 (active)
CC1c2cccc(O)c2C(=O)C2=C(O)C3(O)C(=O)C(C(N)=O)=C(O)C(N(C)C)C3C(O)C21.Cl (stereo not drawn) | 1.34 ± 0.32 | 1.15 ± 0.058 | 1.04 ± 0.074 | 0.795 ± 0.041 | 1.14 ± 0.15 | 1.02 ± 0.12 | 0.992 (active)
O=C(NCc1nc(C2CCCCC2)cs1)c1ccc(F)cc1 | 0.898 ± 0.05 | 1.16 ± 0.11 | 0.918 ± 0.047 | 1.03 ± 0.063 | 1.26 ± 0.094 | 1.1 ± 0.09 | 0.931 (active)
CC(=O)c1cc2c(o1)C(=O)c1ccccc1C2=O | 1.19 ± 0.28 | 1.36 ± 0.068 | 1.31 ± 0.1 | 0.995 ± 0.035 | 1.12 ± 0.16 | 1.18 ± 0.27 | 0.995 (active)
CC1(C)OC(=O)NC1=O [Prestw-829] | 1 ± 0.076 | 1.07 ± 0.065 | 0.958 ± 0.024 | 0.93 ± 0.051 | 0.958 ± 0.13 | 1.01 ± 0.12 | 0.998 (active)
FC(F)(F)c1ccc(CN2CCCC(c3nc4ccccc4[nH]3)C2)cc1 (stereo not drawn) | 0.701 ± 0.27 | 0.876 ± 0.21 | 0.555 ± 0.2 | 0.693 ± 0.32 | 0.829 ± 0.19 | 0.967 ± 0.23 | 0.903 (active)
S=C(NC12CC3CC(CC(C3)C1)C2)N1CCOCC1 | 1.14 ± 0.11 | 1.06 ± 0.074 | 1.07 ± 0.039 | 1.01 ± 0.13 | 1.07 ± 0.1 | 1.15 ± 0.12 | 1 (active)
O=C1OC(c2ccc3ccccc3c2)=NC1=Cc1ccc(Br)c([N+](=O)[O-])c1 | 0.963 ± 0.15 | 0.878 ± 0.08 | 0.896 ± 0.1 | 0.861 ± 0.04 | 1.16 ± 0.11 | 1.19 ± 0.24 | 0.998 (active)
CCOc1ccc(C=C2SC(=S)N(C)C2=O)cc1 | 0.96 ± 0.075 | 1.01 ± 0.072 | 0.905 ± 0.073 | 0.962 ± 0.049 | 1.39 ± 0.15 | 1.3 ± 0.23 | 1.01 (active)
CCOc1ccc(S(=O)(=O)NCCn2nc(C3CC3)ccc2=O)cc1C | 1.01 ± 0.063 | 1.07 ± 0.12 | 1.04 ± 0.045 | 1.02 ± 0.051 | 0.993 ± 0.079 | 0.875 ± 0.15 | 0.982 (active)
Cc1ccccc1-c1noc(-c2cc3ccccc3oc2=O)n1 | 0.911 ± 0.25 | 0.936 ± 0.077 | 0.917 ± 0.07 | 1 ± 0.027 | 1.08 ± 0.11 | 1.21 ± 0.12 | 0.996 (active)
Cc1c(C(=O)NN)sc(-c2ccccc2)c1C#N | 0.868 ± 0.071 | 1.13 ± 0.074 | 0.987 ± 0.034 | 0.562 ± 0.071 | 1.08 ± 0.12 | 1.43 ± 0.29 | 0.998 (active)
CC(C)C(=O)N1CCCc2ccc(NC(=O)COc3ccc4ccccc4c3)cc21 | 0.867 ± 0.07 | 1.44 ± 0.12 | 1.31 ± 0.071 | 0.771 ± 0.075 | 1.26 ± 0.092 | 1.54 ± 0.12 | 0.995 (active)
CC(C)NNC(=O)c1ccncc1 [Prestw-176] | 1.04 ± 0.078 | 1.06 ± 0.088 | 1.02 ± 0.022 | 1.02 ± 0.068 | 0.958 ± 0.083 | 1.01 ± 0.093 | 0.997 (active)
CCOC(=O)C1CCCN(S(=O)(=O)Cc2ccccc2)C1 (stereo not drawn) | 0.766 ± 0.067 | 0.879 ± 0.043 | 1.02 ± 0.089 | 0.814 ± 0.04 | 1.42 ± 0.096 | 1.53 ± 0.14 | 1.01 (active)
Cc1c(OCC(F)(F)F)ccnc1CS(=O)c1nc2ccccc2[nH]1 (stereo not drawn) | 1 ± 0.16 | 0.915 ± 0.28 | 0.929 ± 0.063 | 0.699 ± 0.037 | 1.11 ± 0.3 | 1.07 ± 0.096 | 0.984 (active)
CN(C)S(=O)(=O)N1CCC(CNC(=O)NC2CCCC2)CC1 | 0.963 ± 0.098 | 1.09 ± 0.098 | 0.818 ± 0.11 | 0.958 ± 0.1 | 1.04 ± 0.062 | 0.874 ± 0.31 | 1 (active)
Cc1ccc(S(=O)(=O)n2nc(C)c(C)c2C)cc1C | 0.929 ± 0.047 | 1.11 ± 0.11 | 1.05 ± 0.068 | 1.07 ± 0.068 | 1.2 ± 0.16 | 1.26 ± 0.34 | 1.01 (active)
Clc1cccc(C=Nc2ccc(N=Cc3cccc(Cl)c3Cl)cc2)c1Cl | 0.979 ± 0.081 | 1.08 ± 0.07 | 1 ± 0.04 | 0.815 ± 0.059 | 1.05 ± 0.056 | 1.09 ± 0.12 | 1 (active)
O=C(O)CCCCCN1C(=O)c2cccc3cccc(c23)C1=O | 0.97 ± 0.055 | 1.05 ± 0.094 | 0.948 ± 0.06 | 0.989 ± 0.05 | 1.35 ± 0.092 | 1.11 ± 0.1 | 1.01 (active)
CCOc1ccc2nc(NC(=O)c3ccc(Br)cc3F)sc2c1 | 1.15 ± 0.095 | 1.1 ± 0.098 | 1 ± 0.041 | 0.873 ± 0.071 | 1.05 ± 0.067 | 0.946 ± 0.15 | 0.994 (active)
Cc1cccc(Cn2cc(C=C3SC(=S)NC3=O)c3ccccc32)c1 | 0.681 ± 0.067 | 0.893 ± 0.043 | 1 ± 0.088 | 0.844 ± 0.045 | 0.955 ± 0.1 | 1.09 ± 0.17 | 1.02 (active)
CCN(CCCc1ccccc1)CCCc1ccccc1.O=C(O)CC(O)(CC(=O)O)C(=O)O | 1.32 ± 0.057 | 1.4 ± 0.11 | 2.08 ± 0.29 | 0.265 ± 0.014 | 0.448 ± 0.079 | 0.468 ± 0.11 | 0.991 (active)
CC1=NN(c2ccc(C(=O)O)cc2)C(=O)C1=Cc1ccc(-c2cc(C)c(C)cc2[N+](=O)[O-])o1 | 0.951 ± 0.057 | 0.969 ± 0.076 | 0.947 ± 0.073 | 1 ± 0.066 | 0.976 ± 0.07 | 0.92 ± 0.23 | 0.997 (active)
